Assay results reported in PubChem BioAssay AID588590 (National Center for Advancing Translational Sciences (NCATS), 2011).
Several values for one entry are separate records, joined by “and”; a condition that tells them apart may be missing. Equal entries are not always repeated. The campaign covered roughly 390,000 compounds. About 4,000 (1%) were called active. Entries that show only a call come without a potency. Not shown: some 7% with an inconclusive outcome. This is one part of a sample in which actives are shown more often than they occur. The call rests on the fitted dose curve; in most records, active means well fitted inhibition curve with a large enough effect; inconclusive means small, poorly fitted or top-dose-only effect, or another doubt; inactive means no such curve, though single readings can be large or run the other way. Some compounds were tested as several samples or in several runs, with calls that do not always agree.

molecular target: DNA polymerase iota (Homo sapiens) (UniProt Q9UNA4); assay: qHTS for Inhibitors of Polymerase Iota; details: Pol iota fluorescent replication assay, 10 min; series mostly up to 115 µM
Outline: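 Fluorescent replication assay read twice, at 0 min and 10 min after adding 50 nM (final) substrate. Enzyme (10 nM) and compounds were first incubated 15 min at room temperature; enzyme-free buffer wells were negative controls.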
Potency means the concentration at half of the fitted maximal effect.

DNA polymerase iota (Homo sapiens), sequence (Q9UNA4 whole entry, looked up): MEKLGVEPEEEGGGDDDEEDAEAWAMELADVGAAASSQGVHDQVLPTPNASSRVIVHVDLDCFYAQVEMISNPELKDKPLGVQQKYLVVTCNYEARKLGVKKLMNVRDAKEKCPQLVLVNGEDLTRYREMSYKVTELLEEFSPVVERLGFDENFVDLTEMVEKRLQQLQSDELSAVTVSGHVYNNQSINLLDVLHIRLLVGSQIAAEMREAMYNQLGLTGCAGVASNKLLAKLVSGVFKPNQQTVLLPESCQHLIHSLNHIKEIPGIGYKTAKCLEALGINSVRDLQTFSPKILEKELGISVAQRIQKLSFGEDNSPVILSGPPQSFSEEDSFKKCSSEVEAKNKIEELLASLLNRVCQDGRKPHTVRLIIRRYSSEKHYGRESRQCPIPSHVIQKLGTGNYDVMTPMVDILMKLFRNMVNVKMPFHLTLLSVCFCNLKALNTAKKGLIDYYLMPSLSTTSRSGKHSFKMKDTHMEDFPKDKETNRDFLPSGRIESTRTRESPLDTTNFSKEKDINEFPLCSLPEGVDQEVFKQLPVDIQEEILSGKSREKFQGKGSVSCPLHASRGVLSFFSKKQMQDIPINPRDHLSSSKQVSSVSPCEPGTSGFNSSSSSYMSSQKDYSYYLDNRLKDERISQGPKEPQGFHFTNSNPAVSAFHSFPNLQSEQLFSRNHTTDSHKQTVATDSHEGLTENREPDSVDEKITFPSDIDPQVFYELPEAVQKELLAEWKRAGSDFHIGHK

Compound | Potency
Cc1cc(C)c2sc(NC(=O)c3ccc(S(=O)(=O)N4CCCC4)cc3)nc2c1 | inactive
CCOc1ccccc1CNC(=O)c1ccc(-n2c(C)cc3c2CCC(C)C3)cc1 (configuration not stated) | inactive
COc1ccc(-c2ccnc(SCC(=O)N3CCOCC3)n2)cc1 | inactive
CCN(CC)/[N+]([O-])=N/OCOC(=O)Cc1c(C)n(C(=O)c2ccc(Cl)cc2)c2ccc(OC)cc12 | inactive
CCOc1ccc(N(CC)S(=O)(=O)N2CCCC(C(=O)NCc3ccc(Cl)cc3)C2)cc1 (configuration not stated) | inactive
Oc1ccc(N=Cc2sc3ccccc3c2Cl)cc1 | 8.91 µM (active)
N#Cc1c(C(F)(F)F)cc(-c2cccs2)nc1N1CCCCC1 | inactive
Cc1cc2nn(-c3ccc(Cl)cc3)nc2cc1NC(=O)C(C)C | inactive
O=C(NCCCN1CCN(c2cccc(Cl)c2)CC1)c1nnc(Cc2ccc(F)cc2Cl)o1 | inactive
CC(C)CC(NS(=O)(=O)c1ccc2c(c1)oc(=O)n2C)C(=O)NCc1ccccc1Cl (configuration not stated) | inactive
Cc1ccccc1-n1c(=O)c2ccccc2n(Cc2ccc(F)cc2)c1=O | inactive
O=C(CCSCc1ccccc1F)N1CCN(c2ccc(Cl)cc2)CC1 | inactive
O=C(O)c1ccc(Cn2c(SCc3ccc(F)cc3)nc3ccncc32)cc1 | inactive
Cc1ccc(S(=O)(=O)c2nc(-c3ccco3)oc2SCC(=O)Nc2ccc(F)cc2)cc1 | inactive
COC1=C/C(=C/c2c(N)n3nc(CC(=O)N4CCOCC4)sc3nc2=O)C=CC1=O | 22.4 µM (active)
CCOC(=O)c1scc(-c2ccccc2)c1S(=O)(=O)Nc1ccccc1F | inactive
Cc1ccc(-c2nnc(Nc3ccc(C(=O)N(C)C)cc3)c3ccccc23)cc1S(N)(=O)=O | inactive
Fc1ccc(CN2CCc3nc(Nc4ccccc4)ncc3C2)cc1F | inactive
CC(=O)N1CCCc2cc(S(=O)(=O)N3CCC(C(=O)NC4CCCCC4)CC3)ccc21 | inactive
SCc1nc2ccc(Cl)cc2[nH]1 | inactive
O=C(NC(=S)Nc1ccc(Cl)c(C(=O)O)c1)c1cncc(Br)c1 | inactive
CN(Cc1ccco1)S(=O)(=O)c1nnc(NC(=O)c2ccccc2)s1 | inactive and 44.7 µM (active)
O=c1[nH]c(CN2CCN(S(=O)(=O)c3ccc4c(c3)OCCO4)CC2)nc2sc3c(c12)CCCC3 | inactive

Compound | Potency
CCOc1ccc(-n2nc3ccc(NC(=O)c4ccc(OC)c(Cl)c4)cc3n2)cc1 | inactive
CCc1ccc(S(=O)(=O)c2nnn3c2nc(NCc2ccccc2OC)c2cc(Cl)ccc23)cc1 | inactive
O=C(Nc1c(-c2ccc(F)cc2)nc2ccccn12)c1cccc(F)c1 | inactive
O=C(CCc1nnc2ccc(NCc3ccco3)nn12)Nc1cc(F)ccc1F | inactive
CCOC(=O)c1c(C)[nH]c(C)c1S(=O)(=O)N1CCC(C(=O)Nc2ccc(C)c(Cl)c2)CC1 | inactive
CC(C)(C)c1ccc(C(=O)C[N+]2(C)CCCc3ccccc32)cc1 (configuration not stated) | 79.4 µM (active)
Cc1ccc(S(=O)(=O)N2CCN(S(=O)(=O)N3CCOCC3)CC2)cc1 | inactive
CCc1ccc(NC(=O)CN2C(=O)CSC2=O)cc1 | inactive
CC(C)N(C(=O)CSc1nnc(NC2CC2)s1)c1ccccc1 | inactive
CCc1c(C)sc(NC(=O)C2c3ccccc3Oc3ccccc32)c1C(=O)OC(C)C | inactive
CC(C)(C)OC(=O)N(Cc1ccco1)S(=O)(=O)c1ccccc1Br | inactive
O=C(OCc1cc(=O)n2nc(C3CC3)sc2n1)c1ccccc1Cl | inactive
O=C(c1cc2c(s1)CCC2)N1CCN(c2ccccc2)CC1 | 25.1 µM (active)
COc1ccc(OC)c(NC(=O)CN2CCCN(Cc3cc(C)ccc3C)S2(=O)=O)c1 | inactive
COc1cccc(C(=O)NC(=O)Nc2ccc(-c3cc(C(F)(F)F)nn3-c3ccccc3)cc2)c1 | inactive
O=[N+]([O-])c1ccc(C=Nc2ccc(Cl)cc2Cl)s1 | 39.8 µM (active)
Oc1ccccc1-c1nc2ccc(Cl)cn2c1Nc1ccc2c(c1)OCCO2 | inactive
COC(=O)C1=C(c2ccccc2)c2ccccc2S(=O)(=O)N1CC(=O)Nc1ccccc1C(F)(F)F | inactive
O=C(NCc1ccccc1)c1cc(-c2cccc(Cl)c2)on1 | inactive
O=C(O)C1CCN(C(=O)OCc2ccccc2)CC1 | inactive
Cc1ccccc1NC(=O)CN1C(=O)N/C(=C\c2cccn2-c2cccc(C(=O)O)c2)C1=O | 5.62 µM (active)
COc1ccc(-c2cc(C(=O)NCc3cc(OC)c(OC)c(OC)c3)[nH]n2)cc1 | inactive
Cc1csc(SCC(=O)Nc2sccc2C#N)n1 | 22.4 µM (active)

Compound | Potency
CCOC(=O)CC1C(=O)NCCN1c1nc2c(C)cccn2c(=O)c1/C=C1\SC(=S)N(C(C)CC)C1=O (configuration not stated) | 39.8 µM (active)
COc1ccc(CNC(=O)Cc2coc3ccc(C(C)C)cc23)cc1 | inactive
CCN1CCN(C(c2ccc(C)cc2)c2c(O)cc(C)n(Cc3ccco3)c2=O)CC1 (configuration not stated) | inactive
OC(Cc1ccc2ccccc2n1)c1ccc(Cl)c(Cl)c1 (configuration not stated) | inactive
CCSc1nnc2c(n1)OC(c1ccc(OCC(=O)O)cc1)Nc1ccccc1-2 (configuration not stated) | inactive
Cc1c(C)n(Cc2ccc(Cl)cc2)c2ccc(C(=O)NCCc3ccc(S(N)(=O)=O)cc3)cc12 | inactive
COc1ccccc1Nc1cc(C(=O)NCCCN(C)C2CCCCC2)c2ccccc2n1 | inactive
O=C(c1cc(-c2ccc(Cl)s2)nc2ccccc12)N1CCOCC1 | inactive
CC(=O)c1cc(NC(=O)c2ccccc2)c(=O)oc1/C=C/N(C)C | inactive
COc1ccc(S(=O)(=O)N(CC(=O)NCc2ccco2)c2ccc(F)cc2)cc1 | inactive
CCN(CC)CCNC(=O)CN1N=C(c2ccc(OC)cc2)CCC1=O | inactive
CCOc1c(Br)cc(/C=C2\C(=O)N(CCC#N)N=C2C)cc1OC | 0.794 µM (active)
COc1ccc(-n2c(=O)c3sc4ccccc4c3n(CC(=O)Nc3cccc(C)c3)c2=O)cc1 | inactive
Cc1ccc(-c2nn(-c3ccccc3)cc2/C=C/C(=O)Nc2cccc(S(N)(=O)=O)c2)cc1 | inactive
CCc1ccc2ncc3c(-c4ccc(C)cc4)nn(CC(=O)NCc4ccccc4)c3c2c1 | inactive
C/C(=N\Nc1ccc(S(N)(=O)=O)cc1[N+](=O)[O-])c1cccs1 | 25.1 µM (active)
CCCN1C(=O)C(NS(=O)(=O)c2ccc(N)cc2)(C(F)(F)F)C(C(=O)OC)=C1C (configuration not stated) | inactive
CCCc1cc(=O)oc2c(C)c(OCC(=O)NCc3ccccn3)ccc12 | inactive
O=C1CCCC(O)=C1N=Nc1ccc2ncsc2c1 | 39.8 µM (active)
Cc1ccc(Cn2c(=O)n(-c3ccc(C)cc3)c(=O)c3c2c2cc(C)ccc2n3C)cc1 | inactive
Cc1cc(NC(=O)CSc2ncc(C(=O)Nc3ccc(Cl)cc3)c(=O)n2C)no1 | inactive
Cc1ccc(C)c2[nH]c(=O)c(CN(Cc3cccnc3)C(=S)NCc3ccco3)cc12 | 44.7 µM (active)
COc1cccc(NC(=O)CN2C(=O)c3ccccc3Sc3ncccc32)c1 | inactive

Compound | Potency
Cc1ccc(OCCSc2nc(C)c(Cc3ccccc3)c(=O)[nH]2)cc1 | inactive
N#Cc1ccc[n+](CC(=O)c2ccc(F)cc2)c1 | inactive
Cc1ccc2nc(/C(C#N)=C/c3ccc(-c4ccc(C(=O)OC(C)C)cc4)o3)[nH]c2c1 | inactive
COc1ccc(C(CCN2CCOCC2)c2c(OC)cc(OC)c3c2OC(=O)CC3c2ccc(OC)cc2)cc1 (configuration not stated) | inactive
Cc1cc(C)c2oc(C(=O)Nc3ccc(S(=O)(=O)N4CCCCCC4)cc3)cc(=O)c2c1 | inactive
CN(C)/C=C1/Nc2ccccc2C1=O | 28.2 µM (active)
CSC1=N/C(=C\C=C\c2cccs2)C(=O)S1 | 15.8 µM (active)
COc1ccc(C2Sc3ccccc3NC3=C2C(=O)c2ccccc23)c(OC)c1OC (configuration not stated) | inactive
CN(C)c1nccc(NCc2ccccc2)c1C#N | inactive
COc1cccc(CNC(=O)CN2C(=O)CCc3cc(S(=O)(=O)N4CCOCC4)ccc32)c1 | inactive
CO/N=C(\C(=O)N[C@@H]1C(=O)N2C(C(=O)O)=C(COC(C)=O)CS[C@H]12)c1csc(N)n1 (stereo in doubt) | 20 µM (active) and 17.8 µM (active) and 11.2 µM (active)
Cc1cc(=O)oc2c(C)c(OCC(=O)NCCN3CCOCC3)ccc12 | inactive
CCOc1ccc(Nc2oc(/C=C/c3ccc(F)cc3)nc2C#N)cc1 | inactive
CC(=O)c1ccc[n+](C(C)CCC(C)[n+]2cccc(C(C)=O)c2)c1 (configuration not stated) | inactive
CCOC(=O)N1CCC(C(N)=O)CC1 | inactive
CCCCN(C)c1nnc(NC(=O)Nc2ccc(Br)c(C)c2)s1 | inactive
OC[C@@H]1O[C@H](n2cnc3c(SCc4ccccc4)ncnc32)[C@H](O)[C@H]1O | inactive
CC(C)Nc1nnc(SCC(=O)c2c[nH]c3ccccc23)s1 | inactive
Cc1ccc(-c2ccnc3[nH]n(-c4ccccc4)c(=O)c23)cc1 | inactive
COc1ccc(NC(=O)Nc2cccc(-c3noc(C)n3)c2)cc1 | inactive
CC(=O)Nc1c2c(nn1-c1cccc(C)c1)CSC2 | 50.1 µM (active)
COc1ccc(Cc2nnc(NC(=O)Cc3cccs3)s2)cc1 | 4.47 µM (active)
CCc1cc(=O)oc2c(C)c(OCC(=O)NCCN3CCOCC3)ccc12 | 79.4 µM (active)
